This is an account of results in PubChem BioAssay (Tox21).

Where “and” joins values, the source holds several entries; their conditions need not be identical. Equal entries are not always repeated. Results filed as inconclusive are left out. Some structures have more than one record in an assay (separate samples or runs), and their calls can disagree. Calls of active or inactive are those of the source. Unless noted, calls come from the whole dose curve; as a rule, active = well fitted curve in the direction sought with a large enough effect in the repeat runs; inconclusive = weak or mixed curves; inactive = no such curve, though single readings can be large; an effect the other way counts as inactive or inconclusive.

Experiment [1] can be described thus: qHTS assay to test for compound auto fluorescence at 460 nm (blue) in HEK293 cell free culture (AID 720681). Note: potency is the fitted concentration of half-maximal effect. A digest of the protocol:
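Test compounds were pinned into cell-free culture medium (DMEM with 10% FBS) and fluorescence was read directly at Ex/Em 405/460 nm. Signals were expressed as fluorescence equivalents of triamterene, with DMSO vehicle as control.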
A general note: qHTS replaces the single test concentration by a dilution series.

A short description of experiment [2]: qHTS assay to test for compound auto fluorescence at 535 nm (green) in HEK293 cell free culture (AID 720682). A digest of the protocol: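 Green-channel intensity (Ex/Em 485/535 nm) was recorded from compound-treated wells containing only DMEM with 10% FBS. Fluorescein provided the equivalency standard.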
Experiment [3] is described as follows: qHTS assay to test for compound auto fluorescence at 590 nm (red) in HepG2 cell free culture (AID 720684). A digest of the protocol: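 Red fluorescence (540 nm excitation, 590 nm emission) was measured after compound transfer into cell-free MEM supplemented with 10% FBS. Values are equivalencies against Rose Bengal sodium.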
A short description of experiment [4]: qHTS assay to test for compound auto fluorescence at 460 nm (blue) in HepG2 cell free culture (AID 720685). Note: potency is the fitted concentration of half-maximal effect. A digest of the protocol: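 Compound (23 nL) or DMSO pinned into cell-free MEM with 10% FBS; blue fluorescence read at 405/460 nm excitation/emission, expressed as auto-fluorescence equivalency to triamterene.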
The nature of experiment [5]: qHTS assay to test for compound auto fluorescence at 535 nm (green) in HepG2 cell free culture (AID 720686).
Experiment [6] can be described thus: qHTS assay to test for compound auto fluorescence at 460 nm (blue) in HepG2 cells (AID 720687). Note: potency is the fitted concentration of half-maximal effect. A digest of the protocol: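 Cells (2,000/well in MEM with 10% FBS) attached overnight at 37 C, then were exposed to compound or DMSO for 1 hr at 37 C, 5% CO2. Fluorescence read at Ex/Em 405/460 nm, expressed as triamterene-equivalent signal.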
Experiment [7] deals with Glucocorticoid receptor (Homo sapiens) (UniProt P04150). Description: qHTS assay to identify small molecule agonists of the glucocorticoid receptor (GR) signaling pathway (AID 720691; active = well fitted activation curve with a large enough effect in the signal ratio in the repeat runs, not every such curve was filed as active; the % refers to the signal ratio). A digest of the protocol: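 GR-bla HeLa cells (beta-lactamase reporter under glucocorticoid response element) were plated 4 h at 37 C/5% CO2, given compounds in DMSO, and incubated 18 h at 37 C. LiveBLAzer B/G FRET substrate was added for 2 h at room temperature, then fluorescence intensity read.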

Experiment [8] has the same target. The experiment is described as follows: qHTS assay to identify small molecule antagonists of the glucocorticoid receptor (GR) signaling pathway (AID 720692; active = well fitted inhibition curve with a large enough effect in the signal ratio in the repeat runs, not every such curve was filed as active; the % refers to the signal ratio). A digest of the protocol:
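GR-bla HeLa cells (beta-lactamase reporter under glucocorticoid response element) were pre-plated 4 h at 37 C, treated with compounds plus 5 nM dexamethasone (final) for 18 h, then read by LiveBLAzer B/G FRET fluorescence after 2 h.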

Experiment [9] can be described thus: qHTS assay for identifying genotoxic compounds that show differential cytotoxicity against isogenic chicken DT40 cell lines with known DNA damage response pathways - wild type cell line (AID 743012). Note: nearly all actives have a fitted effect of over 60% in size. Note: potency is the fitted concentration of half-maximal effect. A digest of the protocol:
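Parental DNA repair-proficient DT40 cells, 300 per well, were pre-incubated ~0.5 h at 37 C/5% CO2, pin-dosed with compounds in DMSO, then incubated 40 h. Viability was read as CellTiter-Glo luminescence after 30 min at room temperature.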

Experiment [10] in a line: qHTS assay for identifying genotoxic compounds that show differential cytotoxicity against isogenic chicken DT40 cell lines with known DNA damage response pathways - Rev3 mutant cell line (AID 743014). Note: nearly all actives have a fitted effect of over 55% in size. Note: potency is the fitted concentration of half-maximal effect.
Experiment [11] in a line: qHTS assay to identify small molecule antagonists of the thyroid receptor (TR) signaling pathway - cell viability counter screen (AID 743064). Note: nearly all actives have a fitted effect of over 50% in size. A digest of the protocol:
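In rat pituitary GH3.TRE-Luc reporter cells co-exposed to compound and 1 nM T3 for 23.5 h, cytotoxicity was assessed with CellTiter-Fluor in the same wells, read by fluorescence.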

Experiment [12] is described as follows: qHTS assay to test for compound auto fluorescence at 590 nm (red) in HEK293 cell free culture (AID 720683). A digest of the protocol: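 Tox21 10K library compounds were pinned into cell-free DMEM with 10% FBS and fluorescence was read at excitation 540 nm. Activity is expressed as Rose Bengal sodium equivalency.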
Experiment [13] in a line: qHTS assay to identify small molecule antagonists of the glucocorticoid receptor (GR) signaling pathway - cell viability counter screen (AID 720693). Note: nearly all actives have a fitted effect of over 55% in size.
A short description of experiment [14]: qHTS assay for identifying genotoxic compounds that show differential cytotoxicity against isogenic chicken DT40 cell lines with known DNA damage response pathways - Rad54/Ku70 mutant cell line (AID 743015). Note: nearly all actives have a fitted effect of over 60% in size. Note: potency is the fitted concentration of half-maximal effect.
Experiment [15] is described as follows: qHTS assay to identify small molecule antagonists of the androgen receptor (AR) signaling pathway using the MDA cell line - cell viability counter screen (AID 743041; note: nearly all actives have a fitted effect of over 45% in size). A digest of the protocol:
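MDA-kb2 AR-luc human breast carcinoma cells (MMTV-luciferase, AR/GR responsive) were treated with compounds plus R1881 agonist for 16 h at 37 °C. Viability was read as CellTiter-Fluor fluorescence in the same wells as the reporter assay.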

A short description of experiment [16]: qHTS assay to identify small molecule antagonists of the androgen receptor (AR) signaling pathway - cell viability counter screen (AID 743033; note: nearly all actives have a fitted effect of over 45% in size; note: potency is the fitted concentration of half-maximal effect).
Experiment [17] deals with Androgen receptor (Homo sapiens) (UniProt P10275). The experiment is described as follows: qHTS assay to identify small molecule agonists of the androgen receptor (AR) signaling pathway (AID 743036; active = well fitted activation curve with a large enough effect in the signal ratio in the repeat runs, with a control signal flat, not every such curve was filed as active; the % refers to the signal ratio). A digest of the protocol: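 Cell-based FRET reporter assay: HEK293 line with a UAS-beta-lactamase construct, compounds added in DMSO, 16 h exposure at 37C, then 2 h substrate step at room temperature and fluorescence intensity read.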

Experiment [18] shares this target. The experiment is described as follows: qHTS assay to identify small molecule antagonists of the androgen receptor (AR) signaling pathway using the MDA cell line (AID 743042; note: nearly all actives have a fitted effect of over 55% in size). A digest of the protocol: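 MDA-kb2 cells (human breast carcinoma, stably carrying an MMTV-luciferase reporter responsive to AR and GR) were plated at 3,000 cells/well and preincubated 5 hr at 37C, then given compound plus R1881 agonist for 16 h. ONE-Glo luminescence was read.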
Tags give direction and shape of the fitted curve or compound fluorescence and quenching.

Sequence of Androgen receptor (Homo sapiens) (P10275 whole entry, looked up): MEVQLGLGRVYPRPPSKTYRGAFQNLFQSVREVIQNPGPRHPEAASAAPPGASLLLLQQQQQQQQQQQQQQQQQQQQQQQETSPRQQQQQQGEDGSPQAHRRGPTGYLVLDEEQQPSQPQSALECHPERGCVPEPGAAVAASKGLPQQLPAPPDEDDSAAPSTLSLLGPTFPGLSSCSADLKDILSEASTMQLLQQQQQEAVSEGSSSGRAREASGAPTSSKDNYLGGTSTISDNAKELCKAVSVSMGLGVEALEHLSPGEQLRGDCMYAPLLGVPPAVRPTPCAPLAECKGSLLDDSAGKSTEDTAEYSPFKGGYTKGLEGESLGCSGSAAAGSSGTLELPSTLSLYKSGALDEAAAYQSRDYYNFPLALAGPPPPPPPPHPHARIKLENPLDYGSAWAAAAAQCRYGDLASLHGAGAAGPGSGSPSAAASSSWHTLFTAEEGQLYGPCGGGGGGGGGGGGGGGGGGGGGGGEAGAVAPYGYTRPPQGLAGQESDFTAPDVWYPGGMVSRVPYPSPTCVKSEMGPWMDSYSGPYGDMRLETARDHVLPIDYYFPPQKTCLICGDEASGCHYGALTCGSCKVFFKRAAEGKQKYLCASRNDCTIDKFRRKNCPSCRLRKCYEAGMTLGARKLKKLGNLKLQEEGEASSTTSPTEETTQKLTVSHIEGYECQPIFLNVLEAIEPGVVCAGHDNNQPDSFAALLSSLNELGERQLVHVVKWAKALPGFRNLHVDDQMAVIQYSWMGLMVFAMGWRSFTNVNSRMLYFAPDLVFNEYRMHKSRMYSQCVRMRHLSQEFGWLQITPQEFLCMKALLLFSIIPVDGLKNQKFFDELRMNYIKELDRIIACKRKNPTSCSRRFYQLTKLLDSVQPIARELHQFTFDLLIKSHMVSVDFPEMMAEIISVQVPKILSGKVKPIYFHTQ
Sequence of Glucocorticoid receptor (Homo sapiens) (P04150 whole entry, looked up): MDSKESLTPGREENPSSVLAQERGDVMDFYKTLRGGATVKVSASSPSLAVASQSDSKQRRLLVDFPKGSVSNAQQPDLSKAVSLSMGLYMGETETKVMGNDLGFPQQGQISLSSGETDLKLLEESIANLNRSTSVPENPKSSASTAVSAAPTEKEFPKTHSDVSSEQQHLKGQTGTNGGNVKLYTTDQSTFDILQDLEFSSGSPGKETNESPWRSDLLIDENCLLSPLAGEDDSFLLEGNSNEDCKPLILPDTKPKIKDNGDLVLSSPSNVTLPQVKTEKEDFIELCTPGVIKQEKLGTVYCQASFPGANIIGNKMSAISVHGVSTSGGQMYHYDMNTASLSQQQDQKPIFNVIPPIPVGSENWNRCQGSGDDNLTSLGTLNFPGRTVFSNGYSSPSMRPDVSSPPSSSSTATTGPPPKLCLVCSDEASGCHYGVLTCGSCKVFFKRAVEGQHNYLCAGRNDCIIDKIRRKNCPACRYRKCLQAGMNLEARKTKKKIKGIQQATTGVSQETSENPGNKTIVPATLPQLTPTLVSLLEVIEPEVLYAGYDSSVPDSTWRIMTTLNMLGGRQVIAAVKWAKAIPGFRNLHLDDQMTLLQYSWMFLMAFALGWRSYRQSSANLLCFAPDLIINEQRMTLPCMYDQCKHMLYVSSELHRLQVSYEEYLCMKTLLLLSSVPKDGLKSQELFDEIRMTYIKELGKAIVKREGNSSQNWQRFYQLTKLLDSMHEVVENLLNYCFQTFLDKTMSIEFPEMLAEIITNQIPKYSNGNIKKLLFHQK

Consider `CC(C)(C)c1cccc(C(C)(C)C)c1O`, for which the Potency entry in experiment [1], in experiment [2], in experiment [3], in experiment [4], in experiment [5] and in [6] was “inactive” each time. Moreover, the Potency entry in experiment [7], in experiment [8], in [9], in [10] and in experiment [11] was “inactive” throughout.

Take `Cc1ccc(/C(=C\CN2CCCC2)c2ccccn2)cc1`: the Potency result in experiment [1], in experiment [2], in [12], in experiment [3], in [4] and in experiment [5] was “inactive” in each case. In addition, the Potency result in experiment [6], in [13] and in experiment [15] was “inactive” each time. Further, the Potency in experiment [9] is 26.6 µM (active) and 57.3 µM (active); in experiment [10], “inactive and 57.3 µM (active)”; in experiment [14], 23.7 µM (active) and 64.3 µM (active).

For `Clc1ccc(Sc2cc(Cl)c(Cl)cc2Cl)cc1`, the Potency entry in [1], in experiment [2], in experiment [3], in [4], in experiment [5] and in experiment [6] was “inactive” in each case. The Potency entry in experiment [7], in experiment [8], in experiment [9], in [10], in [14] and in [16] was “inactive” throughout. For the same compound, the Potency result in experiment [15] and in experiment [11] was “inactive” in each case.

Take `C=CN1CCCC1=O`: the Potency result in [1], in experiment [2], in experiment [12], in [3], in [4] and in experiment [5] was “inactive” in each case. Also, the Potency entry in [6], in [9], in experiment [10], in experiment [14], in [16] and in [15] was “inactive” throughout. The Potency entry in experiment [11] was “inactive”.

As for `CCCCCC=O`, the Potency result in experiment [1], in [2], in experiment [12], in [3], in experiment [4] and in [5] was “inactive” throughout. In addition, the Potency entry in [6], in experiment [9], in [10], in experiment [14], in experiment [15] and in experiment [11] was “inactive” each time.

On to `[Na+]`, for which the Potency result in experiment [1], in experiment [2], in [12], in experiment [3], in experiment [4] and in [5] was “inactive” throughout. In addition, the Potency result in experiment [6], in experiment [7], in [8], in experiment [9], in [10] and in experiment [14] was “inactive” in each case. Also, the Potency result in experiment [16] and in experiment [11] was “inactive” throughout.

Regarding `Nc1ccc2c(O)cc(S(=O)(=O)O)cc2c1`, the Potency entry in experiment [1], in [2], in experiment [12], in experiment [3], in experiment [5] and in [7] was “inactive” throughout. The Potency result in experiment [13], in [9] and in experiment [16] was “inactive” throughout.

As for `Cc1ccc([N+](=O)[O-])c(C)c1`, the Potency result in experiment [1], in experiment [2], in [3], in experiment [4], in experiment [5] and in experiment [6] was “inactive” in each case. Further, the Potency entry in [7], in experiment [8], in experiment [9], in [10], in experiment [14] and in experiment [15] was “inactive” each time.

Take `CC(C)[N+](C)(CCOC(=O)C1c2ccccc2Oc2ccccc21)C(C)C`: the Potency result in [1], in experiment [2], in experiment [12], in experiment [3], in experiment [4] and in experiment [5] was “inactive” in each case. Moreover, the Potency result in experiment [6], in experiment [7], in [8], in experiment [9], in experiment [10] and in experiment [16] was “inactive” each time. Moreover, the Potency entry in experiment [15] is “inactive”.

As for `O=C(O)c1ccc(O)cc1`, the Potency result in [1], in [2], in [12], in experiment [3], in [4] and in experiment [5] was “inactive” each time. The Potency result in experiment [6], in [7], in experiment [8], in [13], in experiment [9] and in experiment [10] was “inactive” each time. For the same compound, the Potency entry in experiment [14], in experiment [16] and in [15] was “inactive” in each case.

Regarding `CC(=O)OC(C)C`, the Potency result in experiment [1], in experiment [2], in experiment [12], in experiment [3], in [4] and in experiment [5] was “inactive” in each case. In addition, the Potency result in experiment [6], in [7], in experiment [8], in experiment [13], in [9] and in [10] was “inactive” each time. The Potency entry in experiment [14] and in [15] was “inactive” throughout.

Turning to `CN(Cc1cnc2nc(N)nc(N)c2n1)c1ccc(C(=O)N[C@@H](CCC(=O)O)C(=O)O)cc1`, the Potency in experiment [1] is 39.8 µM (active); in experiment [4] it was 35.5 µM [fluorescent] (active); in experiment [6] it was 35.5 µM [fluorescent] (active); in [9] it was 9.4 nM (active) and 1.7 nM (active); in experiment [10], 11.9 nM (active) and 1.7 nM (active); in experiment [16], 75.6 nM (active). The Potency entry in experiment [2], in experiment [12], in experiment [3], in experiment [5], in [13] and in experiment [18] was “inactive” in each case. In addition, in [17], the result was inactive.

In the case of `FC(F)(F)C(Cl)Br` (stereo unspecified), the Potency entry in [1], in experiment [2], in experiment [12], in experiment [3], in experiment [4] and in experiment [5] was “inactive” throughout. For the same compound, the Potency result in experiment [6], in [7], in [8], in experiment [13], in experiment [9] and in experiment [10] was “inactive” in each case. Further, the Potency entry in [14] and in [15] was “inactive” in each case.
